Laboratory results from PubChem BioAssay AID1347426 (Functional Genomics Laboratory (NCATS/FGL), 2020).
The whole screen tested about 31,000 sequences, of which about 1,400 (4.5%) were called active.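 Rule for the calls: active = median seed-adjusted z-score above 1 or below -1; inactive = the rest.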 Shown is part of a subset that was picked to be rich in actives.

test: Novel Modifiers of Survival Motor Neuron (SMN) Protein: Gene Identification via Genome-wide siRNA Screen; conditions: HEK293T SMN2-luciferase reporter, siRNA knockdown, 72 h; actives lie on both sides;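 note: luminescence tracks full-length SMN protein made from the SMN2 reporter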
Outline: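 Luciferase signal, proportional to full-length SMN made from an SMN2 cDNA reporter in stable HEK293T cells, was read 72 h after siRNA reverse transfection. Values were expressed as MAD scores after non-targeting-control normalization and log10 conversion; seed analysis flagged off-targets.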

Sequence	median seed-adjusted z-score
CGUGUACAAGGCUCUAACATT against EPN3	0.184 (inactive)
GGCUGAUAAAAAUCCACGATT against RICS	0.665 (inactive)
CAACACCGCCCACAACAAATT against TRIM25	0.859 (inactive)
CAGAGGAACUGACACCAUUTT against ETFA	-0.0619 (inactive)
GGAAAUCUGUCACAUCGUATT against NR1I3	0.000933 (inactive)
CACCAGAUCUACCAGUUCATT against ADM	0.65 (inactive)
CCAUGGAUUUUGUACUGCUTT against VPS35	-0.511 (inactive)
GCAAAACACCAGAACGAGATT against TESSP2	0.419 (inactive)
GCAUGGGAAUCAUUGUGCUTT against PPIL1	0.166 (inactive)
GCCUAGAGGUUUGCCCUGATT against ATHL1	0 (inactive)
GGAACUUACGAUGCAGGAATT against GALNT13	-0.0149 (inactive)
CAGUAGUGUUGGUAGACCATT against HADH	1.11 (active)
GAUCCUGAGUUAGAGAAGATT against METTL3	0.261 (inactive)
CCACUUUACCCACUACCCATT against ISX	1.99 (active)
GCAUUGACUUGGGUGAAGATT against GPR101	-0.265 (inactive)
GGGACAUCCUUUCCGGAAATT against NDUFS3	-0.54 (inactive)
GGGUCCAACAUUCCGAAUATT against CHD1	-1.03 (active)
GCAAGUGAAUAUGCGGAUATT against SNRPE	-2.77 (active)
UCAUGCUCAUUGGGAAUAATT against RAB2B	0.882 (inactive)
CCAUCAACAUCGCCCUGAATT against PLOD1	0.481 (inactive)
GCCUCAGUUUGAAAUUGUUTT against TBRG1	-1.47 (active)
GGCCCUAUGUAUAUGCUUUTT against AK3	-0.0313 (inactive)

Sequence	median seed-adjusted z-score
GAGCAUCUUUGAUCGAGAATT against SPINK5	0.26 (inactive)
CCACGGCACAUGGAACUAATT against SLC7A14	0.132 (inactive)
GAACUGUCCGAAUCUAAUUTT against CNTNAP1	0.176 (inactive)
ACAUAGUAAAGACUUUCUATT against PIGA	-0.0514 (inactive)
CGGCACAUCCUGCUUUGUUTT against ZNF213	1.37 (active)
GACUGAAUGAUAUGAAAGATT against RHOQ	-0.328 (inactive)
AGACGACGGCGAUGAGGAATT against RALY	0 (inactive)
GGAAGAGACUUUGUCCACATT against BIRC7	-1.44 (active)
CAAUGGACAGAAUACACUUTT against ZNF614	0.0971 (inactive)
GCUGCUUGUGGAUUCGCUATT against TLN2	-0.0106 (inactive)
CGAACACCGGUGAGGUAUATT against SNRPD3	-2.69 (active)
GCAUUUCACCAUUCAAACATT against PCSK9	0.146 (inactive)
GUCUUAGAAUGAGUAGCAATT against KCNMA1	0 (inactive)
CCAUGAUCCUGUGGAUAAATT against HNRNPA2B1	1.33 (active)
AGGCAUAUCUUGAAGAACATT against CIP29	-1.18 (active)
GUAUCAUGCCCAUCUGAAATT against ZMAT4	-0.0468 (inactive)
AGAAGAUCGGAAUUCUUUATT against RGPD5	-0.0931 (inactive)
GCACUGUGCUUAAGCUGGATT against PKN1	-0.753 (inactive)
CAGGUAUAUCAAUUUUUCATT against PRICKLE3	0.0332 (inactive)
GGAUGUUGUUUAUCGAGGATT against MED21	-1.3 (active)
CGCACGGACUGUACCAUUUTT against ETV2	0 (inactive)
GAACCUCGUUUCGAAAUUUTT against RIOK2	-0.16 (inactive)

Sequence	median seed-adjusted z-score
CAAAACUAGUAAUCCUUAUTT against CDK8	-1.47 (active)
GAAACUUGAUUGAUCUUUATT against MITF	-0.249 (inactive)
GCAUUGGAACGAUUCUAAATT against CTPS2	1.08 (active)
CCAUGAGUGUGACUCUCAATT against ZNF599	0.0896 (inactive)
GCAAGAUGAUUUUAUCUCUTT against CDA	0.471 (inactive)
CGGUUGGAGUUGGAUGACATT against TRIB3	0.00635 (inactive)
CAACGGCUUCUGUCAUUUATT against SUCLG1	-0.63 (inactive)
AGAGAAUCUCGAGGAUAUATT against ZNF74	1.17 (active)
GCGGGACAGAAGUUAGAUATT against HCCS	0.00254 (inactive)
GAGGUUUUCCAGACGGUGATT against EHD3	0.569 (inactive)
ACACCUCUCCGGACACCAATT against IRF3	0.0117 (inactive)
AGACAAGUAUGUGAGGAAUTT against BTN2A2	-0.0599 (inactive)
CCUUGUUUAUCAUAAGGGATT against ZNF613	-0.189 (inactive)
CAGCAGUACCGACAGAAGATT against ATAD3B	-0.624 (inactive)
CCUUCUGAAAGAACGCAAATT against ABCA8	-0.666 (inactive)
GUGAGAACUUUGACGAUUATT against PMP2	0.00618 (inactive)
CAUUUAUGACAAUCGGAUATT against OGT	0.411 (inactive)
GGACUUAACGGUAUCCAAATT against PCDHB10	-0.09 (inactive)
GCAGUGACCUUCAAAGUGATT against PTPRN2	-0.104 (inactive)
CGGACGAAGAGAUUGGGAATT against DRAP1	1.08 (active)
GCAACUACGUGACUCGCUATT against SMUG1	-1.38 (active)
CUGAUUCAAGAGAAGAUUATT against SMARCAL1	-0.145 (inactive)

Sequence	median seed-adjusted z-score
CUUCAAAGGUGACAAGUAUTT against MMP24	-1.28 (active)
GCAGAGAUCUUUGUAGUCUTT against FTSJ3	0.437 (inactive)
GCUUAUCCAUUGGAACUGUTT against NEK9	0.0698 (inactive)
GGUUCUGAAAUGUUCGUCATT against ZDHHC22	0.00446 (inactive)
GGACGUACAGUGGUGGUAATT against ABCA3	-0.363 (inactive)
GCAACAUGCAGAUAGGUUATT against PHF14	0.354 (inactive)
UGGAGUAUCCUAUCAUGUATT against MGST3	-0.0509 (inactive)
GGAGAAGGAUGGAACUCUUTT against SPATA21	-1.03 (active)
GGAUUUAUCAGAACCUUUATT against SLC25A15	-0.0116 (inactive)
GGCAGGAGGUUUAAGAAGUTT against PPP3R2	-0.143 (inactive)
CUACCACGCAGUCAACCUUTT against LTB4R2	-0.26 (inactive)
CCAAAUACAUCGCAUUAGATT against GTPBP4	1.01 (active)
AGUCUGUCCGAGUACUUCATT against LFNG	-0.13 (inactive)
CUCUUAUAGUUGAUCGUGATT against ATAD2B	0.0192 (inactive)
GGAACAUCAUUCUACCCAATT against KIF15	-0.873 (inactive)
AGCCUAUGGUCGGAACGAATT against APOBEC3F	-0.315 (inactive)
CAGCAACCAAUGAUAUAUATT against POLR2K	-3.72 (active)
ACACCUACAUGAUGACGCATT against EVX2	0.181 (inactive)
GGUGGUCCAUGAAAAAGCATT against SOD1	-0.8 (inactive)
GCAUGACCGCUUAUCCCAATT against SLC6A5	-0.204 (inactive)
GGUCCAACAUGCAAUCCAATT against EDEM3	0.119 (inactive)
GAAUGACCAGAGACAUCUATT against INSR	0.172 (inactive)

Sequence	median seed-adjusted z-score
GCUUGAGUAUAGAUAAAGATT against PAM	0 (inactive)
CGGAUUAUCUUCUAUCUAUTT against SLC6A14	0 (inactive)
GGAGCAAAACAGAUCUUGATT against PINX1	0.11 (inactive)
GGAACAUCGAAAUCGUGUATT against DDX6	1.12 (active)
GGGAUUCCAUUGACCAGAATT against PLCG2	0 (inactive)
CCCUUAAACUCGAACCCAATT against HLX	0.379 (inactive)
GGUAUGAGGUUGACUCAUUTT against IFNAR1	0.0327 (inactive)
CCAUAGUAGUGACUACCAUTT against GRIA3	-0.358 (inactive)
GAGUAUUCUGAGUACAUGATT against ZFP42	-0.537 (inactive)
UUUUUGAUGUGGACUCAAATT against USP18	-0.326 (inactive)
GGACAAAGUCCUAAAGAAATT against MGC21874	-0.354 (inactive)
GGAGCCUAUCAUAACCUUATT against ZNF484	0.2 (inactive)
CCCGGAUACUUCUGAAGAATT against HNRPDL	-0.68 (inactive)
GUAUGUCACCUAUCACUGUTT against SLC25A38	0 (inactive)
GGGCUGGAAUUACUAUGGATT against CCNH	-0.659 (inactive)
GGCCGAAUUUAUAAAGGAATT against CHI3L1	0.145 (inactive)
GCCGAAUCCUGAAGAGACATT against QTRTD1	0.377 (inactive)
CCACUUCUCCACACCUUGATT against NR4A1	-0.207 (inactive)
GGAAGAUGUUGACAUAUUUTT against ACAT2	1.25 (active)
GCUGGUGACUGAGUUUUCATT against NOB1	-0.0844 (inactive)
